High-throughput results as filed in PubChem.
TGFb inhibitor: TGF-b pathway inhibition. HepG2 CAGA-GFP TGF-b/SMAD3 reporter, GFP fluorescence, 18 h; TGF-beta stimulated, 500 pg/mL final. Potency, µM (highest dose often 46.1 µM), without a hit: at the top dose activity, negative = inhibition, most hits filed as inhibitors. 410,000 compounds, 1.2% hits; also: potency is read from the fitted curve at half-maximal effect; % is scaled to controls: 0 for no effect and ±100 for the full control effect; nearly all actives have a fitted effect of over 65% in size
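Using HEPG2 CAGA-GFP reporter cells at 1000 cells/well, we pinned test compounds, stimulated with recombinant TGF-beta (500 pg/mL final) and measured total well GFP after 18 h.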
TDP1 block: blocks human tyrosyl-DNA phosphodiesterase 1; 350,000 compounds, 0.28% hits; Potency, µM (titrated, usually from 130 µM), inactives show at the highest dose activity change, negative = inhibition, hits mostly inhibitors; recombinant TDP1, AlphaScreen DNA substrate cleavage; AID 485290; also: potency is read from the fitted curve at half-maximal effect; % is scaled to controls: 0 for no effect and ±100 for the full control effect; nearly all actives have a fitted effect of over 40% in size
Target sequence (Q9NUW8 whole entry, looked up): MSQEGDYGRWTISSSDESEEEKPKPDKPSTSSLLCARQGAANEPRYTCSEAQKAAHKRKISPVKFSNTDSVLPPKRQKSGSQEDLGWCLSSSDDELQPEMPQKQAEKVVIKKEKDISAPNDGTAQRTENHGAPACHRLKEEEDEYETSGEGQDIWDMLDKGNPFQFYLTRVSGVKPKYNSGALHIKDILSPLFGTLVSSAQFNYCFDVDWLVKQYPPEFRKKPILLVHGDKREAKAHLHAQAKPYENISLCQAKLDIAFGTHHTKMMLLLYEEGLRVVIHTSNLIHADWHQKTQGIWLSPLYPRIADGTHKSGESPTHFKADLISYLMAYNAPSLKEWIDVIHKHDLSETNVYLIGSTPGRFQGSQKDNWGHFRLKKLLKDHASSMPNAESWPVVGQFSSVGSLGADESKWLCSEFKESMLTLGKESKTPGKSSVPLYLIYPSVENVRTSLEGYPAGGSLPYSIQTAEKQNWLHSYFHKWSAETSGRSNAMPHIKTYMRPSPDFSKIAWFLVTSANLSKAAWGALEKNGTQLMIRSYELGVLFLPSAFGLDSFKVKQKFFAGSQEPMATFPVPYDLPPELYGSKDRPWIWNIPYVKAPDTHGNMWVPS
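Enzyme-compound mixtures sat 15 min at room temperature, followed by a 5 min reaction with 15 nM final substrate and 10 min with AlphaScreen beads. Recombinant human Tdp1 was used at 1 nM final.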
IL1B secr inh: inflammasome signaling inhibition, IL-1 beta readout; THP-1 LPS/ATP IL-1B secretion, AlphaLISA, 16 h; hits give low values; activity change, % at 57.5 µM; 360,000 compounds, 4.7% hits; AID 743279; in the data active = activity change below about -50%; inconclusive = mostly about -30% to -49%; also: % is scaled to controls: 0 for no effect and ±100 for the full control effect
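THP-1 cells pretreated 1 hr with compounds (up to 57.5 uM final), then stimulated with LPS (250 ng/mL final) plus ATP (1.25 mM final); secreted IL-1B measured by AlphaLISA after 16 hr, decreased signal indicating inhibition.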
DT40 TDP1 CPT: DT40-hTDP1 cell growth loss with CPT; chicken DT40 Tdp1-/-;hTDP1 cells + 20 nM CPT, ATP luminescence, 48 h; Potency, µM (doses to about 46.2 µM), without a hit: at the top dose activity change, negative = growth inhibition, hits mostly inhibitors; 420,000 compounds, 12% hits; AID 686979; also: potency is read from the fitted curve at half-maximal effect; % is scaled to controls: 0 for no effect and ±100 for the full control effect; nearly all actives have a fitted effect of over 55% in size
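Cell growth measured by CellTiter-Glo luminescence after a minimum 48 h, 37 C compound exposure with 20 nM CPT in Tdp1-knockout DT40 cells stably expressing hTDP1, seeded 400/well; qHTS titration format.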
TDP1 cell noCPT: qHTS for Inhibitors of human tyrosyl-DNA phosphodiesterase 1 (TDP1): qHTS in cells in absence of CPT | DT40 Tdp1-/- hTDP1 cells, no CPT, ATP luminescence, 48 h | Potency, µM (titrated, usually from 46.2 µM), inactives show top-dose activity change, negative = growth inhibition, hits mostly inhibitors | 420,000 compounds, 15% hits | AID 686978, 2013; also: potency is read from the fitted curve at half-maximal effect; % is scaled to controls: 0 for no effect and ±100 for the full control effect; nearly all actives have a fitted effect of over 55% in size
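A cellular qHTS used chicken DT40 cells lacking endogenous Tdp1 but carrying stably transfected human TDP1. Compounds were applied without camptothecin, and cell growth kinetics were judged by ATP-dependent luminescence after ≥48 hr.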
HepG2 viability: kills HepG2 cells in TGF-b inhibitor counter-screen. HepG2 CAGA-GFP viability, ATP luminescence, 18 h. Potency, µM (series often up to 46.1 µM), for the others: top-dose activity change, negative = cytotoxicity, hits mostly cytotoxic. 410,000 compounds, 0.76% hits. AID 588856; also: potency is read from the fitted curve at half-maximal effect
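HepG2 CAGA-GFP cells (1000/well, DMEM with 1% FBS) received compound, then TGF-beta at 500 pg/mL final, and were incubated 18 hours at 37 degrees C. Viability was read by CellTiter-Glo luminescence. Media-only wells were set as complete cell-killing and DMSO as no toxicity.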
Starred values were filed as active, the others as inactive; ? = inconclusive; . = no result given; [ ] = another dose, or the depositor's remark. This is a sample that favours compounds with a hit; in the whole collection about 19% have one here. Unless noted, calls follow the shape of the dose curve; as a rule, active = well fitted curve in the direction sought with a large enough effect; inconclusive = small, poorly fitted or top-dose-only effect, or another doubt; inactive = no such curve, though single readings can be large; an effect the other way counts as inactive or inconclusive.

SMILES	TGFb inhibitor	TDP1 block	IL1B secr inh	DT40 TDP1 CPT	TDP1 cell noCPT	HepG2 viability
CC1(C(=O)Nc2cccc3cccnc23)CCN1Cc1cccc2c1OCO2 (centres undefined)	?	.	-23	?	15µM*	-49%
CC1(C)CC2CC(C)(CN2C(=S)Nc2ccccc2F)C1 (centres undefined)	2%	5%	27	21µM*	13µM*	-3%
COc1ccc(C(=O)Nc2ccccc2)cc1NC(=O)c1cccs1	3%	1%	5	-30%	?	-16%
O=C(NC(=S)N1CCCC(C(F)(F)F)C1)c1ccc(F)cc1 (centres undefined)	8%	9%	-23	18µM*	23µM*	-4%
Nc1cc(Cl)nc(N/N=C/c2c(O)ccc3ccccc23)n1	-1%	5%	71	?	16µM*	-28%
Cc1nc2ccccc2c(=O)n1CCCO	22%	5%	-12	-18%	-5%	-5%
O=C(C1CCCCN1S(=O)(=O)c1ccccc1)N1CCN(Cc2ccccc2)CC1 (centres undefined)	3%	-1%	7	?	-26%	-15%
CCOC(=O)c1c(-c2ccc(C)cc2)csc1NC(=O)c1cc(=O)c2cc(Cl)ccc2o1	-1%	2%	.	2%	4.6µM*	6%
O=C(CSc1nc2c(c(=O)[nH]1)CCC2)Nc1ccccc1C(F)(F)F	0%	9%	.	8%	-2%	16%
O=C(NCC1CCOCC1)c1ccc2nc(Cc3cccc(Cl)c3)oc2c1	0%	1%	-12	-29%	-12%	0%
O=C(CSc1nc2nn(-c3ccccc3)c(=O)c-2c2n1CCCCC2)NCCCc1ccccc1	?	2%	-60*	2%	4%	1%
CCCCn1c(=N)n(CC(=O)c2ccco2)c2ccccc21	-7%	7%	?	?	?	-2%
COc1ccccc1Nc1nc(N)nc(CSC(=S)N2CC(C)CC(C)C2)n1 (centres undefined)	-25%	-3%	-3	?	?	-1%
CC(CNC(=O)CCS(=O)(=O)c1cc2c(cc1Cl)NC(=O)CO2)c1ccccc1 (centres undefined)	2%	-2%	-8	13%	-9%	1%
Cc1ccc(NC(=O)CSc2ccccc2)cc1S(=O)(=O)N1CCOCC1	-1%	1%	-1	?	?	-1%
CN(CC(=O)Nc1c(Cl)cccc1Cl)C(=O)c1cc2ccccc2cc1O	-2%	-6%	-6	0%	?	-20%
CSCC[C@H](N)C(=O)N[C@@H](CCCN=C(N)N)C(=O)N[C@@H](Cc1ccccc1)C(=O)N[C@@H](Cc1ccccc1)C(=O)N[C@H](C(=O)O)C(C)C	.	6%	.	.	.	.
CN(CCC#N)c1ccc(/C=C(\C#N)c2ccccn2)cc1	3%	6%	-64*	?	?	-43%
O=C(CSc1nc2ccc([N+](=O)[O-])cc2[nH]1)NC1CCCCC1	-27%	-4%	0	?	26µM*	-28%
Cc1cccc(Cn2c(SCC(=O)Nc3ccccc3)nc3c2c(=O)[nH]c(=O)n3C)c1	1%	3%	?	?	21µM*	-14%
CCCNC(=O)C1(C)CCCN(C(=O)c2ccc(F)c(Cl)c2)C1 (centres undefined)	-7%	.	-13	-19%	-20%	8%
COC(=O)c1ccn(-c2nc(-c3ccco3)cc(C(F)(F)F)n2)n1	2%	3%	1	-27%	?	5%
CCOC(=O)C1CCCN(S(=O)(=O)c2cc(OCC(=O)NC3CCCCC3)c(C)cc2Cl)C1 (centres undefined)	-5%	2%	-7	18µM*	18µM*	17%
COc1ccc(OC)c(C2C=C(c3ccc(C)c(C)c3)Nc3nnnn32)c1 (centres undefined)	0%	4%	22	4.6µM*	2.3µM*	-8%
CN(CC(=O)Nc1cccc(F)c1)C(=O)CCc1nc2sc3c(c2c(=O)[nH]1)CCCC3	-21%	-14%	64	?	?	-58%
SMILES	TGFb inhibitor	TDP1 block	IL1B secr inh	DT40 TDP1 CPT	TDP1 cell noCPT	HepG2 viability
COC(=O)c1ccc(OC)c(CSc2nnc(COc3ccccc3)o2)c1	15%	-1%	-11	?	?	-3%
O=C(Nc1ccc(C(F)(F)F)cc1)C1CCCN(c2cnccn2)C1 (centres undefined)	-17%	-2%	.	?	?	-7%
COc1cc2cncc(Cc3ccc(Cl)cc3)c2cc1OC	?	2%	-11	15µM*	18µM*	-42%
CCCCOc1ccc(C2C(C(=O)c3ccc(C)o3)=C(O)C(=O)N2CC2CCCO2)cc1 (centres undefined)	4%	1%	-2	?	23µM*	3%
O=C(CCS(=O)(=O)c1ccccc1)Nc1nccs1	?	4%	-3	?	?	1%
O=C(Nc1ccc(CN2CCOCC2)cc1)c1cc(Br)ccc1Cl	-9%	.	-51*	-28%	?	-1%
CCN(CC)c1ncnc2c1ncn2[C@H]1CN(Cc2ccc(Cl)cc2)C[C@@H](CO)O1	-16%	.	-2	29µM*	16µM*	-32%
Cc1ccc(/C=C2/NC(=O)N(c3ccccc3)C2=O)o1	-18%	8%	0	10µM*	16µM*	-45%
CN(C)S(=O)(=O)n1cc(/C=C(\NC(=O)c2ccccc2F)C(=O)NCCN2CCOCC2)c2ccccc21	9%	.	-5	?	12µM*	-22%
CC(C)Nc1nc(Cl)nc(N(C#N)CN2C(=O)c3ccccc3S2(=O)=O)n1	?	-1%	?	26µM*	18µM*	-34%
CCOc1ccc(C(C)NC(=O)Cc2ccccc2F)cc1OCC (centres undefined)	21%	5%	-1	2%	-10%	10%
Cc1ccc(-c2noc(-c3cccnc3N(C)Cc3ccc(Cl)cc3)n2)cc1	-17%	3%	.	-18%	-17%	-3%
CCCCC(CC)COC(=O)C(C#N)=C(c1ccccc1)c1ccccc1 (centres undefined)	1%	-5%	8	?	18µM*	-7%
COc1ccc(C(=O)COC(=O)c2ccc(Cl)nc2)c(OC)c1	24%	50µM*	0	0%	-17%	-40%
CCn1cc(C(=O)O)c(=O)c2cc(F)c(N3CCN(S(=O)(=O)c4ccc5c(c4)OCCO5)CC3)cc21	?	2%	35	21µM*	?	3%
